In PubChem BioAssay:
Potency and affinity values are given separately. Results filed as inconclusive are left out. Active and inactive are the calls of the source. Unless noted, no rule for the calls is given here.

Tests used:
[1] = cytotoxicity in PAX8-dependent RMG-1 cells, dose response, cell-based, cherry-pick (AID 687029;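 active = signal drop whose fitted half-maximal concentration is at most twice the top valid dose, in every test run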;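 also: cells exposed to compound for 96 hours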); conditions: RMG-1 viability, CellTiterGlo ATP luminescence, 96 h; series mostly up to 35 µM
[2] = inhibitors of CMV-promoter luciferase reporter, dose response, counter-screen for Pax8 inhibitor project, cell-based, HEK293, luminescence, dry powder (AID 743020;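 active = signal-lowering compounds whose fitted half-maximal concentration is at or below twice the top tested dose in every run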;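 also: HEK293 cells stably expressing the CMV luciferase reporter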); conditions: SteadyGlo luminescence, 24 h; series mostly up to 35 µM
[3] = non-specific cell cytotoxicity, dose response, cytotoxicity control for PAX8 inhibitor project, plate reader, dry powder samples (AID 743021); conditions: cell line, non-specific cytotoxicity counter-screen; series mostly up to 35 µM
[4] = IGROV1 ovarian cancer cell cytotoxicity, dose response, PAX8 inhibitor project, plate reader, dry powder samples (AID 743043); conditions: series mostly up to 35 µM;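 also: more negative means fewer viable cells or more cytotoxicity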
[5] = IOSE-T80 ovarian epithelial cell cytotoxicity, dose response, cytotoxicity control for PAX8 inhibitor project, plate reader, dry powder samples (AID 743045); conditions: IOSE-T80 ovarian epithelial cells; series mostly up to 35 µM;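 also: more negative values mean more cell killing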
[6] = A2780 ovarian cancer cell cytotoxicity, dose response, cytotoxicity control, plate reader, dry powder samples (AID 743046); conditions: series mostly up to 35 µM
[7] = cytotoxicity in OVCAR8 ovarian cancer cells, dose response, PAX8 project, cell-based, plate reader, dry powder samples (AID 743197); conditions: series mostly up to 35 µM

Measured: outcome

C[C@H](CO)N1C[C@H](C)[C@@H](CN(C)C(=O)C2CCCCC2)OCCCC[C@H](C)Oc2ccc(NS(=O)(=O)c3ccc(Cl)cc3)cc2C1=O
inactive: [1] | [2] | [3] | [4] | [5] | [6] | [7]

Cc1ccc(S(=O)(=O)Nc2ccc3c(c2)C(=O)N([C@@H](C)CO)C[C@@H](C)[C@H](CN(C)Cc2ccc(C(F)(F)F)cc2)OCCCC[C@H](C)O3)cc1
inactive: [1] | [2] | [3] | [4] | [5] | [6]

COc1ccc(CN(C)C[C@H]2OCCCC[C@@H](C)Oc3ccc(NC(=O)Nc4ccc(F)cc4)cc3C(=O)N([C@@H](C)CO)C[C@@H]2C)cc1
inactive: [1] | [2] | [4] | [5]
